For seven compounds, growth results are on record in PubChem BioAssay (NCI).

Structures are written as SMILES. Where “and” joins values, the source holds several entries; their conditions need not be identical. Equal values may be shown once. This is part of a sample that, as a whole, favours compounds with a hit. Of some 83,000 tested, about 20% had one in any assay.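 Single-concentration screen, 48 h exposure, 96-well plates. Endpoint: percent growth. Below 10 = active.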 Calls of active or inactive are those of the source.

Common to all, as to test: NCI-60 one-dose screen, 48 h (100 = growth as untreated, 0 = no growth, -100 = all killed)
Settings in all cases: 10 µM unless noted

Test [1] deals with HCT-15 colon.
Test [2] concerns HT29 colon.
The test system of test [3] is SNB-75 CNS.
Test [4] concerns SNB-19 CNS.
Test [5] concerns U251 CNS.
Test [6] deals with PC-3 prostate.
The subject of test [7] is SK-MEL-5 melanoma.
In test [8] the test system is UACC-62 melanoma.
The subject of test [9] is LOX IMVI melanoma.
The subject of test [10] is SK-MEL-28 melanoma.
The subject of test [11] is SK-MEL-2 melanoma.
Test [12] deals with EKVX NSCLC.
Test [13] relates to SN12C renal.
Test [14] concerns UO-31 renal.
In test [15] the test system is TK-10 renal.
Test [16] relates to ACHN renal.
The subject of test [17] is CAKI-1 renal.
The test system of test [18] is A498 renal.
In test [19] the test system is CCRF-CEM leukemia.
Test [20] deals with MOLT-4 leukemia.

For the compound `COc1cc(CO)cc2cc3ccccc3nc12`, the growth was 106% (inactive) in test [1]; 103% (inactive) in test [2]; 74.7% (inactive) in test [3]; 97.1% (inactive) in test [4]; 99.2% (inactive) in test [5]; 104% (inactive) in [6]. Moreover, the growth in [7] is 105% (inactive); in test [8] it was 98.7% (inactive); in [9] it was 100% (inactive); in test [10], 113% (inactive); in [11], 111% (inactive); in test [12] it was 102% (inactive). The growth was 101% (inactive) in test [13]; 81.7% (inactive) in [14]; 118% (inactive) in test [15]; 105% (inactive) in test [16]; 93.6% (inactive) in [17]; -22.1% (active) in test [18]. Further, the values for the growth in test [19] and in [20] were 99.1% (inactive) and 99.4% (inactive), respectively.

In the case of `CCOc1ccc(N2C(N)=NC(N)=NC2(C)C)cc1`, the growth in test [1] is 99.9% (inactive); in test [2] it was 2.75% (active) and 87.4% (inactive); in test [3], -3.85% (active) and 82.7% (inactive); in test [4], 40.3% (inactive) and 98.2% (inactive); in [5] it was 20% (inactive) and 68.6% (inactive); in [6], 16% (inactive) and 39.3% (inactive). Further, the growth was 4.48% (active) and 102% (inactive) in test [7]; 41.4% (inactive) and 95.4% (inactive) in test [8]; 36.7% (inactive) and 90.1% (inactive) in [9]; 31.2% (inactive) and 113% (inactive) in test [10]; -0.847% (active) and 107% (inactive) in test [11]; 93.9% (inactive) in test [12]. The growth in test [13] was 32.2% (inactive) and 96.9% (inactive); in test [14], 42% (inactive) and 96.6% (inactive); in [15], 40.9% (inactive); in test [16], 44.6% (inactive) and 102% (inactive); in test [17], 13.3% (inactive) and 98.4% (inactive); in [18] it was -5.18% (active) and 72.7% (inactive). For the same compound, the growth in test [19] was 9.4% (active) and 79.8% (inactive); in test [20], 39.2% (inactive) and 81.5% (inactive).

For `Nc1nc2c(s1)CCc1cn(S(=O)(=O)c3ccccc3)cc1-2`, the growth was 98.3% (inactive) and 99.3% (inactive) in test [1]; 106% (inactive) in test [2]; 80.5% (inactive) and 89.9% (inactive) in test [3]; 94.6% (inactive) and 97% (inactive) in [4]; 80.3% (inactive) and 97.7% (inactive) in test [5]; 75.6% (inactive) and 84.4% (inactive) in test [6]. Also, the growth in test [7] is 90.1% (inactive) and 95% (inactive); in test [8], 79.4% (inactive) and 96.3% (inactive); in [9], 84.1% (inactive) and 104% (inactive); in test [10] it was 113% (inactive) and 104% (inactive); in test [11], 106% (inactive) and 99.1% (inactive); in [12] it was 95.8% (inactive). In addition, the growth is 86.6% (inactive) and 93.5% (inactive) in [13]; 54.5% (inactive) and 84.5% (inactive) in test [14]; 108% (inactive) and 115% (inactive) in test [15]; 95.9% (inactive) and 101% (inactive) in test [16]; 85.8% (inactive) and 101% (inactive) in [17]; 80% (inactive) and 73.5% (inactive) in [18]. The growth was 79.9% (inactive) and 79.3% (inactive) in test [19]; 84.3% (inactive) and 91.6% (inactive) in test [20].

On to `COc1ccc(-c2cc(-c3cc(OC)c(OC)c(OC)c3)c(C#N)c(=O)n2CCCCC(=O)O)cc1`, for which the growth is 77.3% (inactive) in test [1]; 99.4% (inactive) in test [2]; 51.8% (inactive) in [3]; 96.3% (inactive) in test [4]; 91.5% (inactive) in [5]; 90.9% (inactive) in test [6]. Besides, the growth in test [7] is 93.6% (inactive); in test [8], 89.8% (inactive); in test [9], 78.6% (inactive); in test [10], 112% (inactive); in test [11] it was 107% (inactive); in test [12] it was 98.5% (inactive). Also, the growth in test [13] was 90.6% (inactive); in [14] it was 65.7% (inactive); in test [15], 112% (inactive); in test [16], 91.2% (inactive); in [17] it was 70.9% (inactive); in test [18], 85.6% (inactive). The growth in test [19] is 85.3% (inactive); in test [20], 105% (inactive).

Take `Clc1ccc(CNc2ccc3nc(CCC4CCCCC4)[nH]c3c2)cc1`: the growth in [1] is 9.61% (active); in test [2], 4.9% (active); in test [3], 77.2% (inactive); in [4] it was 71.1% (inactive); in test [5], 43.8% (inactive); in [6], 46.7% (inactive). Besides, the growth in test [7] is 0.653% (active); in test [8], 67.4% (inactive); in test [9] it was 72% (inactive); in test [10], 42% (inactive); in [11], 85.6% (inactive); in test [12], 75.6% (inactive). The growth in test [13] was 59.1% (inactive); in test [14], 29.9% (inactive); in [15], 83.6% (inactive); in [16] it was 76.6% (inactive); in [17] it was 50.4% (inactive); in test [18], 45.8% (inactive). Besides, the growth in test [19] was 41.4% (inactive); in test [20] it was 39.1% (inactive).

`COc1ccc(-c2nc(Cl)c3c(C)nn(-c4ccc(F)cc4)c3n2)cc1`: the growth in test [1] was 110% (inactive); in [2], 98.3% (inactive); in test [3], 104% (inactive); in test [4], 99.7% (inactive); in test [5], 96.5% (inactive); in test [6], 89.6% (inactive). For the same compound, the growth in test [7] is 100% (inactive); in test [8], 100% (inactive); in [9], 101% (inactive); in test [10] it was 110% (inactive); in [11], 91.9% (inactive); in test [12] it was 111% (inactive). The growth in [13] was 99% (inactive); in test [14] it was 97.3% (inactive); in test [15], 98% (inactive); in test [16] it was 106% (inactive); in [17], 107% (inactive); in test [18], 101% (inactive). Moreover, the growth was 102% (inactive) in [19] and 103% (inactive) in test [20].

Turning to `COc1cc(/C=N/NC(=O)CCN2c3ccccc3Sc3ccccc32)cc(OC)c1OC`, the growth was 96.4% (inactive) in test [1]; 90% (inactive) in test [2]; 91.6% (inactive) in test [3]; 90.4% (inactive) in test [4]; 97.8% (inactive) in test [5]; 61.4% (inactive) in test [6]. The growth in test [7] is 76.5% (inactive); in [8] it was 62.6% (inactive); in test [9], 79.5% (inactive); in test [10], 97.5% (inactive); in test [11], 98.4% (inactive); in test [12] it was 72.7% (inactive). Besides, the growth in test [13] is 76.8% (inactive); in test [14], 63.7% (inactive); in [15], 110% (inactive); in test [16], 76% (inactive); in test [17], 67.1% (inactive); in [18], 61.1% (inactive). The growth in test [19] was 73.9% (inactive); in test [20] it was 71.5% (inactive).
